The whole screen tested about 5,500 compounds, of which about 2,000 (36%) were called active. Inconclusive results (about 18%) are left out. No stated cut-off is given here; in the data, active means normalized growth mostly below about 0.91 (no sharp cut-off); inconclusive means no clear call, values can overlap the other calls; inactive means mostly above about 0.92. The list shows a part of the results.
Assay: chemical genetic growth profiling, strain panel (AID 1159580);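 further: tested at 20 µM; growth read once vehicle control cultures reached saturation at 30 °C; 1 = growth at the plate median or of vehicle wells; lower values mean less growth of the strain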
Conditions: S. cerevisiae deletion strains, growth OD
[1] = locus YAL040C, strain CLN3, active compounds read low
[2] = locus YCL061C, strain MRC1 (second series), active compounds read low
[3] = locus YDR150W, strain NUM1, active compounds read low
[4] = locus YDR363W, strain ESC2, active compounds read low
[5] = locus YER002W, strain NOP16, active compounds read low
[6] = locus YJR075W, strain HOC1, active compounds read low
[7] = locus YMR307W, strain GAS1, active compounds read low
[8] = locus YNL175C, strain NOP13, active compounds read low
[9] = locus YNL197C, strain WHI3, active compounds read low
[10] = locus YNL224C, strain SQS1, active compounds read low
[11] = locus YOR083W, strain WHI5 (second series), active compounds read low

Measured: normalized growth

Cc1cccc(C(=O)NCN2CCN(c3ccccc3C#N)CC2)c1
inactive: [1] 0.963 | [2] 0.978 | [3] 0.987 | [4] 0.975 | [5] 0.974 | locus YGR229C, strain SMI1, active compounds read low 0.942 | [6] 0.978 | [7] 1.01 | [8] 0.979 | [9] 0.976 | [10] 0.993 | [11] 0.982 | locus YPL241C, strain CIN2, active compounds read low 0.982

FC(F)(F)c1cccc(NC(=S)Nc2csc(C(F)(F)F)c2-c2ccccc2)c1
active: locus YHR030C, strain SLT2, active compounds read low 0.848
inactive: locus YAR019C, strain CDC15, active compounds read low 0.968 | locus YBL105C, strain PKC1, active compounds read low 0.998 | locus YBR135W, strain CKS1, active compounds read low 0.995 | locus YBR136W, strain MEC1, active compounds read low 0.97 | locus YBR160W, strain CDC28, active compounds read low 0.988 | locus YDL017W, strain CDC7, active compounds read low 0.998 | locus YDL028C, strain MPS1, active compounds read low 0.992 | locus YDL101C, strain DUN1, active compounds read low 0.983 | locus YDL108W, strain KIN28, active compounds read low 0.993 | locus YDL132W, strain cdc53, active compounds read low 0.98 | locus YDL214C, strain PRR2, active compounds read low 0.944 | locus YDR052C, strain DBF4, active compounds read low 0.987 | locus YDR054C, strain cdc34, active compounds read low 0.97 | locus YDR226W, strain ADK1, active compounds read low 0.988 | locus YDR477W, strain SNF1, active compounds read low 0.991 | locus YER123W, strain YCK3, active compounds read low 0.991 | locus YER133W, strain GLC7, active compounds read low 0.964 | locus YFL009W, strain cdc4, active compounds read low 0.977 | locus YFL029C, strain CAK1, active compounds read low 0.954 | locus YFR003C, strain YPI1, active compounds read low 0.997 | locus YFR019W, strain FAB1, active compounds read low 0.984 | locus YFR028C, strain CDC14, active compounds read low 0.976 | locus YGR040W, strain KSS1, active compounds read low 0.981 | locus YGR052W, strain FMP48, active compounds read low 1.03 | locus YGR092W, strain DBF2, active compounds read low 0.951 | locus YHR079C, strain IRE1, active compounds read low 0.958 | locus YHR082C, strain KSP1, active compounds read low 1 | locus YHR205W, strain SCH9, active compounds read low 0.973 | locus YIL147C, strain SLN1, active compounds read low 0.984 | locus YJL095W, strain BCK1, active compounds read low 0.959 | locus YJL128C, strain PBS2, active compounds read low 0.973 | locus YJL157C, strain FAR1, active compounds read low 0.964 | locus YJR016C, strain ILV3, active compounds read low 0.984 | locus YJR066W, strain TOR1 (second series), active compounds read low 0.934 | locus YJR066W, strain TOR1, active compounds read low 0.983 | locus YKL048C, strain ELM1, active compounds read low 0.997 | locus YKL067W, strain YNK1, active compounds read low 0.963 | locus YKL101W, strain HSL1, active compounds read low 0.952 | locus YKL193C, strain SDS22, active compounds read low 0.985 | locus YKL203C, strain TOR2, active compounds read low 1.03 | locus YLR113W, strain HOG1, active compounds read low 0.892 | locus YLR133W, strain CKI1, active compounds read low 0.96 | locus YLR403W, strain SFP1, active compounds read low 0.989 | locus YML070W, strain DAK1, active compounds read low 0.965 | locus YMR001C, strain CDC5, active compounds read low 0.993 | locus YMR205C, strain PFK2 (second series), active compounds read low 0.96 | locus YMR277W, strain FCP1, active compounds read low 0.987 | locus YNL006W, strain LST8, active compounds read low 0.988 | locus YNL020C, strain ARK1, active compounds read low 0.964 | locus YNL161W, strain CBK1, active compounds read low 0.988 | locus YNL183C, strain NPR1, active compounds read low 0.976 | locus YNL207W, strain RIO2, active compounds read low 0.973 | locus YNL222W, strain SSU72, active compounds read low 0.991 | locus YNL307C, strain MCK1 (second series), active compounds read low 0.938 | locus YOL078W, strain AVO1, active compounds read low 0.986 | locus YOL136C, strain PFK27, active compounds read low 0.953 | locus YOR061W, strain CKA2, active compounds read low 0.945 | locus YOR119C, strain RIO1, active compounds read low 0.978 | locus YOR231W, strain MKK1, active compounds read low 0.957 | locus YOR329C, strain SCD5, active compounds read low 0.991 | locus YPL031C, strain PHO85, active compounds read low 0.976 | locus YPL153C, strain RAD53, active compounds read low 0.976 | locus YPL204W, strain HRR25, active compounds read low 0.955 | locus YPL209C, strain IPL1, active compounds read low 0.997 | locus YPL256C, strain CLN2, active compounds read low 0.934 | locus YPR025C, strain CCL1, active compounds read low 0.992 | locus YPR106W, strain ISR1, active compounds read low 0.984 | locus YPR111W, strain DBF20, active compounds read low 0.981 | strain NNK1, active compounds read low 0.991 | strain TSCII, active compounds read low 0.968

CC(O)C(O)[C@H]1CNc2nc(N)[nH]c(=O)c2N1 (stereo partly drawn)
inactive: [1] 1.04 | [2] 1.01 | [3] 1.02 | [4] 1.01 | [5] 1 | [6] 1.04 | locus YMR263W, strain SAP30, active compounds read low 1.01 | [7] 0.995 | locus YNL128W, strain TEP1, active compounds read low 0.998 | [8] 0.999 | [9] 1.01 | [10] 1 | [11] 1.02 | locus YPL055C, strain LGE1, active compounds read low 1.04
